This note sets out measurements from PubChem BioAssay AID1851 (National Center for Advancing Translational Sciences (NCATS), 2009).

The whole screen tested about 16,000 compounds, of which about 2,600 (16%) were called active. Another 20% or so got no clear call; they are omitted. These entries were drawn from the full list. A number with no mark means an inactive call. The call rests on the fitted dose curve; in most records, active means well fitted curve in the direction sought with a large enough effect; inconclusive means small, poorly fitted or top-dose-only effect, or effect the other way; inactive means no such curve, though single readings can be large or run the other way.
On the % scale 0 is the no-effect control and ±100 the full control effect.

For the assay, the target named is Cytochrome P450 2D6 (Homo sapiens) (UniProt P10635). Put plainly: Cytochrome panel assay with activity outcomes. Particulars: recombinant CYP, pro-luciferin dealkylation, luminescence, p450-cyp2d6; series mostly up to 57.1 µM.
Sequence of Cytochrome P450 2D6 (Homo sapiens) (P10635 whole entry, looked up): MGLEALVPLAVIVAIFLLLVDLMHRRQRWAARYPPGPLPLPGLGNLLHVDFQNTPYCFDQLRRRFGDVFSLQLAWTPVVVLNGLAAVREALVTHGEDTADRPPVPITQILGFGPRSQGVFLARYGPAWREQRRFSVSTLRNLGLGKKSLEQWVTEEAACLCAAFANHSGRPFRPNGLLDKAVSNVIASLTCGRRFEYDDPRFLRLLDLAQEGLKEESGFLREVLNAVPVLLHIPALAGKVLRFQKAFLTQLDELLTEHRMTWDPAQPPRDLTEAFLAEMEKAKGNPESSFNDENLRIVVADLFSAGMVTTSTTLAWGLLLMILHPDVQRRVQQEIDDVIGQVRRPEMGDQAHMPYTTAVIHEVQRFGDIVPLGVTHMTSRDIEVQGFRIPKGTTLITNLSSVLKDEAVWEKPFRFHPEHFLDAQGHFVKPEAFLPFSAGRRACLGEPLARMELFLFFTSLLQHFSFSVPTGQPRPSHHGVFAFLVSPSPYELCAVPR
Usually AC50 stands for the concentration giving half of the maximal activity seen. Regarding `O=C(NCc1ccco1)c1ccc2c(=O)n(-c3ccccc3)c(=S)[nH]c2c1`, the AC50 result was “inactive”.
As to `COC(=O)/C=C\CCc1coc(/C=C\CNC(=O)OC)n1`, the activity, negative = inhibition is 8.58% [at 11.4 µM].
Consider `O=c1cc(-c2ccccc2)oc2cc(O)c(O)c(O)c12`, for which the AC50 entry is “inactive”.
As to `O=[N+]([O-])c1ccc(/C=N/Nc2cc(Cl)nc(-c3ccccc3)n2)cc1`, the AC50 entry was “inactive”.
With `CC(C)(Oc1ccc(CCNC(=O)c2ccc(Cl)cc2)cc1)C(=O)O`, the AC50 entry is “inactive”.
On the same count and under the same terms, next, `COc1ccc(-c2cc([C@H](O)[C@@H]3CCCCN3)c3ccccc3n2)cc1`: 3.16 µM (active).
The same measure, in the same setting: for `CCOC(=O)c1c(NC(=O)CCC(=O)N2CCOCC2)sc2c1CC(C)(C)OC2` the value was “inactive”; for `C[C@@]12C(=O)OC(=O)[C@]1(C)[C@H]1CC[C@@H]2O1`, “inactive”.
Still for that read-out and setting: next, `COc1cc(N)c(Cl)cc1C(=O)OCCCN1CCCCC1`: 0.126 µM (active); `COc1cc(CNC2CCCC2)cc(Cl)c1OCc1ccccc1Cl`: 0.891 µM (active).
On to `Cc1ccc2nc(C3CCCN(C(=S)Nc4ccccc4C)C3)[nH]c2c1` (centres undefined), for which the AC50 was 2 µM (active).
For `O=C(O)Cn1c(-c2ccccc2)nc2ccccc21`, the AC50 entry is “inactive”.
Same read-out and setting: next, `C=CCN1CCc2cc(O)c(O)cc2[C@H](c2ccccc2)C1`: 0.398 µM (active); `COc1cc(CC(=O)O)ccc1O`: “inactive”; `CNc1nc(Cl)nc(NC(C)(C)C)n1`: “inactive”.
Same read-out and setting: next, `Cc1cc(N)ccc1NC(=O)c1ccccc1`: “inactive”; `COc1ccc(/C=C(/C(=O)Nc2ccccc2C(=O)NC(C)C)c2ccccc2)cc1`: “inactive”; `COc1cccc(-c2ccc3ncnc(N(C)C)c3c2)c1`: 10 µM (active).
The same measure, in the same setting: next, `COc1ccc(N=C2S/C(=C\c3ccc(C)s3)C(=O)N2CC(C)C)cc1`: “inactive”; `Cc1cccc(OCCSCc2nc3ccccc3[nH]2)c1`: 0.282 µM (active); `CN1CCN(c2ncc3nc(-c4cccs4)c(=O)n(C[C@H]4CCCO4)c3n2)CC1`: “inactive”.
In the case of `CCOc1cc(/C=N/n2cnnc2)c(Br)cc1O`, the AC50 result was “inactive”.
On the same count and under the same terms, for `O=C(Nc1cccc(F)c1)N1CC[C@@]2(CCCNC2)C1` the value was “inactive”; for `Cn1c(=O)cc(SCC(=O)NCCCN2CCOCC2)c2ccc(Cl)cc21`, “inactive”.
For `Nc1c(OCC(=O)O)ccc2cc(S(=O)(=O)O)ccc12`, the activity, negative = inhibition was -4.66% [at 11.4 µM].
As for `C=CCn1c(SCc2ccc3c(c2)OCO3)nc2scc(-c3ccco3)c2c1=O`, the AC50 result is “inactive”.
Regarding `COCCN(C(=O)C(C)C)c1nnc(-c2ccc(C)cc2)s1`, the AC50 result is “inactive”.
`COc1ccc2c(c1)N(CC[C@H]1CCCCN1C)c1ccccc1S2`: the AC50 is 0.0501 µM (active).
On the same count and under the same terms, next, `N#CC1=C(N)OC2=C(C(=O)CCC2)C12CCC1(CC2)OCCO1`: “inactive”; `Cc1nc2c(ccc3nc(NC(=O)c4ccc(S(=O)(=O)N(C)C)cc4)sc32)s1`: “inactive”.
Take `O=C(O)CNC(=O)[C@@H](CS)Cc1ccccc1`: the AC50 entry is “inactive”.
Consider `S=C1NC2=C(C(c3ccc(Br)cc3)N1)N1CCC2CC1` (centres undefined), for which the AC50 result is “inactive”.
Same read-out and setting: for `CCC(NC(=O)Nc1cc(OC)c(OC)c(OC)c1)(C(F)(F)F)C(F)(F)F` the value was “inactive”.
For the molecule `COc1cccc(CNCCNC(=O)c2nonc2N)c1`, the AC50 was 3.16 µM (active).
For the molecule `O=C(Nc1ccc(Cl)cc1Cl)c1cccc(N2C(=O)C=CC2=O)c1`, the AC50 result was “inactive”.
Take `CCCCCCCCCCCCCCCCCC(=O)O[C@H](CC(=O)O)C[N+](C)(C)C`: the AC50 entry was “inactive”.
For the molecule `COc1cc(C(=O)Nc2ccc3c(c2)OCCO3)c(-n2cnnn2)cc1OC`, the AC50 result was “inactive”.
For the molecule `Cn1nc(C(F)(F)F)c(/C=N/OC(=O)c2ccccc2Cl)c1SCc1ccc(Cl)cc1`, the AC50 result was “inactive”.
For the molecule `N#CC1=C(SCC(N)=O)NC2=C(C(=O)c3ccccc32)C1c1ccc(Cl)cc1` (centres undefined), the AC50 result is “inactive”.
As for `O=S(=O)(O)C1CCNCC1`, the AC50 result is “inactive”.
Same read-out and setting: for `O=C(CCC(=O)OCc1ccc(C(=O)Oc2ccccc2)cc1)Nc1cccc2ccccc12` the value was “inactive”; for `Cn1c(C(F)(F)F)nc2c(=O)oc3ccccc3c21`, “inactive”; for `C#CCSc1nnc(-c2sc3ccccc3c2Cl)o1`, “inactive”.
For `CC(C)CO/N=C1/C[C@@H](O)[C@@H](O)[C@@H]2[C@@H]3C(=O)N([C@@H](C)c4ccccc4)C(=O)[C@H]3CC[C@@H]12`, the activity, negative = inhibition was 17.4% [at 11.4 µM].
Regarding `CCOc1ccc(OCCOCCN2CCc3ccccc3C2)cc1`, the AC50 is 1.12 µM (active).
Still for that read-out and setting: for `C=CCSc1nc2c(sc3nc(C)cc(C)c32)c(=O)[nH]1` the value was “inactive”; for `Cn1c(-c2ccc3c(c2)OCO3)cnc1NCc1ccccc1`, 0.794 µM (active).
Regarding `O=C(c1cccc(F)c1)N1CCC2(CCCN(c3ccc(-c4ccccc4)cc3)C2)CC1`, the AC50 result was “inactive”.
The same measure, in the same setting: for `CCCC(CCC)C(=O)NNc1cc(=O)c2c(=O)n(C)c(=O)n(C)c2[nH]1` the value was “inactive”; for `CCCCSc1nnc(-c2cc3c(C(F)(F)F)nn(C)c3s2)n1C`, “inactive”.
With `CN(Cc1ccco1)c1ncncc1-c1cccnc1`, the AC50 entry is “inactive”.
Same read-out and setting: for `O=C1/C(=N\O)Cc2ccccc21` the value was “inactive”.
The same measure, in the same setting: next, `CC(C)OC(=O)CC12CN(C)CC(CC(=O)OC(C)C)(CN(C)C1)C2=O`: 2.51 µM (active); `NC(=O)N1c2ccccc2C=Cc2ccccc21`: “inactive”.
On to `CC(=O)NCCNc1ncnc2ccc(-c3ccoc3)cc12`, for which the AC50 entry was “inactive”.
The same measure, in the same setting: next, `COc1ccc(-c2nc3cnc(N4CCNCC4)nc3n(Cc3cccs3)c2=O)cc1`: “inactive”.
Still for that read-out and setting: next, `Cc1ccccc1NC(=O)c1cnc(Nc2nc3ccccc3s2)nc1C`: “inactive”.
Same read-out and setting: for `COC(=O)c1cccc(C(=O)Nc2ccc(C)cc2)n1` the value was “inactive”.
Regarding `Cc1noc(C)c1-c1cc(NCc2cccnc2)ncn1`, the AC50 result is “inactive”.
On the same count and under the same terms, next, `CS(=O)(=O)N1CCC[C@@]2(CCN(c3ccncc3)C2)C1`: “inactive”.
`CNc1ccnc(-c2ccccc2C(F)(F)F)n1`: the AC50 entry is “inactive”.
With `CCOC(=O)c1ccc(S(=O)(=O)N2CCN(C)CC2)cc1`, the AC50 entry was “inactive”.
Take `CCOC(=O)Nc1ccc(NCc2ccc(F)cc2)nc1N`: the AC50 was 31.6 µM (active).
For the molecule `CC(C)CNS(=O)(=O)c1cc(C(=O)N2CC(C)OC(C)C2)c(Cl)cc1Cl` (centres undefined), the AC50 result was “inactive”.
`Cc1snc(SCC(=O)N/N=C(\N)COc2cccc(C(F)(F)F)c2)c1C#N`: the AC50 entry was “inactive”.
On the same count and under the same terms, next, `CCOC(=O)c1ccc(Nc2nc(C(=O)OCC)nc3ccccc23)cc1`: 3.98 µM (active).
With `NS(=O)(=O)c1ccc(NC(=O)Nc2cccc3ccccc23)cc1`, the activity, negative = inhibition was -5.78% [at 11.4 µM].
Turning to `C[C@@H](c1ccccc1)N1C(=O)[C@H]2[C@H]3[C@H](O)[C@H](O)C/C(=N/OCc4ccccc4)[C@H]3CC[C@@H]2C1=O`, the activity, negative = inhibition was 6.68% [at 11.4 µM].
With `C[C@H]1[C@H](C)OC(=O)C[C@H](O)C[C@H](O)C[C@H](O)CC[C@H](O)[C@H](O)CC(=O)C[C@H](O)[C@H](C(=O)O)[C@H](O)C[C@H](O[C@@H]2O[C@@H](C)[C@H](O)[C@@H](N)[C@@H]2O)C=CC=CC=CC=CCCC=CC=C[C@@](C)(O)[C@H]1O`, the activity, negative = inhibition is -1.84% [at 11.4 µM].
For the molecule `COCCn1c(=O)c(-c2cccs2)nc2cnc(N3CCN(C)CC3)nc21`, the AC50 result was “inactive”.
For the molecule `COc1cccc(/C=N/NC(=O)CO/N=C(\C)c2cccs2)c1OC`, the AC50 entry is “inactive”.
The same measure, in the same setting: for `NC(N)=Nc1nc(CCN2C(=O)c3ccccc3C2=O)cs1` the value was 15.8 µM (active); for `COc1ccc2c(OC)c3ccoc3nc2c1OC`, “inactive”; for `COc1cccc(-c2cc(C(F)(F)F)nc(N3CCN(c4ccccc4)CC3)n2)c1`, “inactive”.
Same read-out and setting: next, `O=C(Nc1c(C(=O)N2CCOCC2)cnn1-c1ccccc1)c1ccco1`: “inactive”; `COCC(=O)N1CCC2(CCCN(C(=O)Nc3cccc(F)c3)C2)CC1`: “inactive”.
Still for that read-out and setting: for `CCOC(=O)c1cc2c(=O)n3ccccc3nc2n(CCCOC)c1=NC(=O)C(C)(C)C` the value was “inactive”; for `CCOC(=O)c1sc(NC(=O)CSc2n[nH]c(-c3ccc(Cl)cc3Cl)n2)c(C#N)c1C`, 28.2 µM (active).
Take `CCn1c2ccccc2c2nnc(NCCCO)nc21`: the activity, negative = inhibition was 3.89% [at 11.4 µM].
For `Cc1cc(N2CCOCC2)ccc1/C=C1\SC(=O)N(C(C)C)C1=O`, the AC50 entry was “inactive”.
Consider `N[C@@H](Cc1ccc(O)c(O)c1)C(=O)O`, for which the AC50 entry was “inactive”.
As for `CCOc1cccc2cc(C(N)=O)c(=NCc3ccccc3)oc12`, the AC50 entry is “inactive”.
As for `COc1ccc([C@H](O)c2ccccn2)cc1`, the activity, negative = inhibition is 0.937% [at 11.4 µM].
Take `Cc1ccc(NC(=O)CCC(=O)NNC(=O)c2cccs2)c(C)c1`: the AC50 entry is “inactive”.
Take `CC(C)(C)Cn1nc(-c2ccc(Cl)cc2)c2c(N)ncnc21`: the AC50 entry was “inactive”.
As for `COc1cccc(C2C(C(=O)c3cc4ccccc4o3)=C(O)C(=O)N2c2cc(C)on2)c1OC` (centres undefined), the AC50 entry was “inactive”.
For `COC(=O)C1CSC(C(=O)OC)N1C(=O)Nc1ccccc1` (centres undefined), the AC50 entry is “inactive”.
Still for that read-out and setting: for `Cc1ccc(S(=O)(=O)CC(O)CN2CCCC2=O)cc1` (centres undefined) the value was “inactive”; for `O=C(c1cc(C(F)(F)F)cc(C(F)(F)F)c1)N1CCC2(CCCN(Cc3ccncc3)C2)CC1`, “inactive”; for `COc1ccccc1-c1cc(NCc2ccccc2)ncn1`, 20 µM (active).
For the molecule `O=C(c1ccncc1)N1CCC2(CC1)CCN(C(c1ccccc1)c1ccccc1)CC2`, the AC50 is 3.16 µM (active).
The same measure, in the same setting: next, `CCCCC1=NN2C(=N)CC(=O)N=C2S1`: “inactive”; `Nc1ccccc1S[C@@H](C[N+](=O)[O-])c1ccc2c(c1)OCO2`: 3.98 µM (active); `COCCCNC(=O)/C=C/c1cccc(Cl)c1`: “inactive”.
In the case of `COc1ccccc1NC(=O)CSc1nc2ccccc2cc1Cc1ccccc1`, the AC50 result was “inactive”.
For `O=C(CC(=O)N/N=C\c1c(Cl)cccc1Cl)NCc1ccccc1`, the AC50 entry is “inactive”.
As for `CS(=O)(=O)Nc1cccc(-c2nc(Nc3ccccc3)c3ccccc3n2)c1`, the AC50 is 10 µM (active).
Consider `CCOC(=O)c1c(N2C(=O)Nc3cc(Cl)c(Cl)cc3N2O)sc2c1CCCCC2`, for which the AC50 result is “inactive”.
On to `Cn1c(=O)c2cn(-c3ccccc3)cc2n(C)c1=O`, for which the AC50 entry is “inactive”.
Same read-out and setting: next, `N#Cc1cccc(-c2cncnc2NCc2cccnc2)c1`: “inactive”.
Consider `COc1ccc(-c2nc3cnc(N(C)C)nc3n(C[C@H]3CCCO3)c2=O)cc1`, for which the AC50 entry is “inactive”.
Regarding `FC(F)(F)c1cccc(-c2nc3nc(Cl)c(Cl)nc3[nH]2)c1`, the activity, negative = inhibition is -1.57% [at 11.4 µM].
Consider `O=C(CCN1C(=O)C2C3C=CC(C3)C2C1=O)N1CCN(c2cccc(Cl)c2)CC1` (centres undefined), for which the AC50 entry was “inactive”.
For the molecule `Cc1ccc(C(C(=O)NC2CCCCC2)N2CCN(C(=O)c3ccco3)CC2)cc1` (centres undefined), the AC50 result is “inactive”.
